This is a sample that favours compounds with a hit; in the whole collection about 1.8% have one here.
Vif-APOBEC3F blk: Vif-A3F binding inhibition; AID 602313; Potency, µM (series often up to 46.1 µM), inactives show top-dose activity, negative = active; HeLa A3F-eYFP + Vif (tagged APOBEC3F with the HIV-1 protein that degrades it), YFP fluorescence increase; hit rate 0.2% among 390,000; further: % of control where 0% means no effect; nearly all actives have a fitted effect of over 65% in size
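Fluorescence increase (Ex 488/Em 500-530) after overnight compound treatment at 37 deg C flags inhibition of Vif-driven A3F-eYFP loss in stable HeLa A3F-eYFP/Vif cells seeded overnight beforehand.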
TrxR1 substrate: is turned over as a substrate by rat TrxR1. O89049. purified TrxR1 substrate turnover, NADPH consumption readout. Potency, µM (doses to about 114 µM), inactives show at the top dose activity change, negative = substrate turnover. hit rate 0.01% among 390,000. AID 588456; further: on the % scale 0 is the no-effect control and ±100 the full control effect; nearly all actives have a fitted effect of over 50% in size
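Rat TrxR1, dispensed at 90 nM, was prereduced with 400 uM NADPH (final) for 5 min at ~22 deg C, then incubated with compound 15 min before 400 uM selenite. A first-read NADPH fluorescence drop versus no-compound background flagged substrates.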
rTrxR1 inhibitor: rat TrxR1 inhibition; hit rate 1% among 390,000; O89049; recombinant rTrxR1, NADPH fluorescence consumption, selenite substrate; AID 588453; Potency, µM (top dose mostly 114 µM), without a hit: at the top dose activity change, negative = inhibition, hits mostly inhibitors; further: on the % scale 0 is the no-effect control and ±100 the full control effect; nearly all actives have a fitted effect of over 65% in size
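Rat TrxR1 (90 nM in the dispensed reagent) was pre-reduced with 400 uM NADPH for 5 min at room temperature, then incubated with compound for 15 min. After 400 uM selenite was added, NADPH fluorescence (Ex 340/Em 450 nm) was followed for 8 min.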
Vif-A3G inh: Vif-A3G binding inhibition; HeLa A3G-eYFP + Vif (tagged APOBEC3G with the HIV-1 protein that degrades it), YFP fluorescence, overnight; Potency, µM (titrated, usually from 46.1 µM), inactives show at the top dose activity, negative = active, hits mostly inhibitors; hit rate 0.076% among 410,000; further: on the % scale 0 is the no-effect control and ±100 the full control effect; nearly all actives have a fitted effect of over 60% in size
Target sequence (Q9HC16 whole entry, looked up): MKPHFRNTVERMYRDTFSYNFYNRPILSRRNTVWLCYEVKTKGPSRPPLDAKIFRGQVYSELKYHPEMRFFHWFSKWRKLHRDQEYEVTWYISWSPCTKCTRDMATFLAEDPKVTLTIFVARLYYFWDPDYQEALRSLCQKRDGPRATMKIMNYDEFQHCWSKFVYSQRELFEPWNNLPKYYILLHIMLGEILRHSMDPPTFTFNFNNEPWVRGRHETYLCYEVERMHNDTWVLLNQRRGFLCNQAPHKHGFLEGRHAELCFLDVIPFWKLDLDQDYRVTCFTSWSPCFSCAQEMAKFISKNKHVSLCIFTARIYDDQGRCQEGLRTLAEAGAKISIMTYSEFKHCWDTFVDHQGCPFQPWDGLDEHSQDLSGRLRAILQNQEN
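Read-out is eYFP fluorescence (Ex 488/Em 500-530) from Vif-expressing HeLa A3G-eYFP cells; more signal means A3G escaped Vif-mediated degradation. Cells plated overnight, compound pinned in, incubated overnight at 37 deg C.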
VDR inhibitor: vitamin D3 receptor (human) inhibition; P11473; hit rate 0.93% among 400,000; VDR-SRC2-3 peptide fluorescence polarization, 2 h; Potency, µM, without a hit: max response, negative = inhibition, usual class: inhibitors; further: on the % scale 0 is the no-effect control and ±100 the full control effect
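Measured by FP: displacement of SRC2-3 coactivator peptide from VDR by library compounds, following a two-hour ambient incubation.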
Active calls of the source: *; ? = inconclusive; · = no result given; [ ] = another dose, or the depositor's remark. The call rests on the fitted dose curve; in most records, active means well fitted curve in the direction sought with a large enough effect; inconclusive means small, poorly fitted or top-dose-only effect, or another doubt; inactive means no such curve, though single readings can be large; an effect the other way counts as inactive or inconclusive. Potency means the concentration at half of the fitted maximal effect.

SMILES	Vif-APOBEC3F blk	TrxR1 substrate	rTrxR1 inhibitor	Vif-A3G inh	VDR inhibitor
CCOC(=O)c1nc(S(C)(=O)=O)ncc1Cl	4%	10%	18µM*	-19%	56µM*
On1onc2c3cc(-c4ccccc4)nc3ccc21	?	-6%	-4%	3.5µM*	1%
O=C(c1ccc(-c2ccc([N+](=O)[O-])cc2)o1)N1CCCC(C(F)(F)F)C1 (centres undefined)	6%	-12%	?	-7%	-9%
Cc1ccc(-c2nc3cnccn3c2Nc2c(C)cccc2C)o1	-7%	11%	14µM*	-5%	?
CCN(CC)/[N+]([O-])=N/Oc1cc(O/N=[N+](\[O-])N(C)C)c([N+](=O)[O-])cc1[N+](=O)[O-]	·	-10%	11µM*	-7%	?
Cn1cc(/C=C/c2ccnc3ccccc23)c2ccccc21	·	-7%	-20%	10µM*	·
CC(Oc1ccccc1)C(=O)Nc1ccc(S(=O)(=O)N2CCN(C)CC2)cc1 (centres undefined)	2%	13%	28%	2%	-25%
CN(Cc1ccco1)c1ncnc2ccc(-c3ccc4c(ccn4C)c3)cc12	6%	3%	10%	-11%	-18%
CCOC(=O)c1c(C)sc2c1N(C(=O)CCl)c1cc(Cl)ccc1S2	1%	-2%	5µM*	?	?
CC(=O)NC1C(O)O[C@H](C(=O)O)[C@@H](O)[C@@H]1O (some centres undefined)	·	·	·	·	1%
Cc1cccc[n+]1CC(=O)c1ccc([N+](=O)[O-])cc1	-15%	2%	16%	-9%	0%
COCCNc1cc(N2CCN(C3CCCCC3)CC2)c2noc3c2c1C(=O)c1ccccc1-3	?	-4%	5%	?	-29%
C(=C\n1nnc2ccccc21)/c1ccc[nH]1	?	2%	13µM*	-4%	-5%
Cc1ccc(NNC(=O)Nc2ccc(Cl)cc2)nn1	10%	1%	16%	0%	18µM*
CS(=O)(=O)c1ccc(Sc2nc3ccccc3[nH]2)c([N+](=O)[O-])c1	-6%	-7%	-29%	-4%	10%
O=[N+]([O-])c1ccc(-c2cc3ccccc3[nH]2)cc1	·	-1%	11%	-6%	·
CC(=O)Nc1ccc(C(=O)CSc2nnc(-c3ccccc3)n2-c2ccccc2)cc1	2%	13%[11.4 µM]	2%	4%	4%
CCN1CCCn2c1nc1c2c(=O)n(C)c(=O)n1C	2%	18%	79µM*	1%	2%
c1csc(CNc2ncnc3ccc(-c4ccc5c(c4)OCO5)cc23)c1	-15%	39%[57.1 µM]	13%[57.1 µM]	-7%	-2%
CCN(CC)CCCNC(=O)c1ccc2c(c1)N(Cc1c(F)cccc1Cl)C(=O)c1ccccc1S2	1%	0%	6%	-19%	-14%
CCCOC(=O)c1ccc(-c2ccc(C=O)o2)cc1	-1%	74%	32µM*	2%	-24%
